Source: PubChem BioAssay (Tox21)
Inconclusive results are not listed. The source made the active and inactive calls. Calls follow the shape of the dose curve; as a rule, active = well fitted cell-killing curve with a large enough effect in the repeat runs; inconclusive = weak or mixed curves, or effect the other way; inactive = flat fitted curve, though single readings scatter.

assay: Human pregnane X receptor (PXR) small molecule agonists, qHTS cell viability counter screen (AID 1346977); settings: PXR-Luc HepG2 viability, CellTiter-Fluor, 24 h; series mostly up to 92.4 µM; activity change, negative = cytotoxicity: at the top concentration; also: nearly all actives have a fitted effect of over 50% in size
Description: U.S. Tox21 Program National Center for Advancing Translational Sciences [NCATS] NIH Chemical Genomics Center [NCGC] U.S. Environmental Protection Agency [EPA] National Institutes of Environmental Health Sciences [NIEHS] National Toxicology Program [NTP] U.S. Food and Drug Administration [FDA] Tox21 Assay Overview: The human pregnane X receptor (hPXR) regulates the expression of several drug metabolizing enzymes and induction of these proteins is a major mechanism for developing drug resistance in cancer. One such key enzyme catalyzing the drug metabolism is cytochrome P450 3A4 (CYP3A4). Changes in CYP3A4 expression affect drug metabolism, thereby reducing the therapeutic efficacy and altering toxicological response to a drug and which finally causes adverse drug interaction. To screen Tox21 libraries for compounds that activate hPXR-mediated CYP3A4 gene expression, PXR-Luc HepG2 cells were used. Also cytotoxicity of the compounds was tested in parallel by measuring the cell viability using CellTiter-Fluor assay system in the same wells.
Tox21 Assay Protocol Summary: PXR-Luc HepG2 cells were dispensed at 2,000 per well in 5uL of assay medium containing 5% charcoal-stripped FBS into white solid bottom 1536-well plates (Corning Life Sciences, Corning, NY) using a Multidrop Combi (Thermo Scientific, Waltham, MA) dispenser. The assay plates were incubated at 37 C and 5% CO2 for 5hr, and then 23nL of compounds dissolved in DMSO and positive control were transferred using a Pintool station (Wako, San Diego, CA). The assay plates were incubated at 37C and 5% CO2 for 24hr. For cytotoxicity read, after 23hr incubation at 37C, 1uL CellTiter-Fluor reagent (Promega Corporation, Madison, WI) was added to each well of the assay plates using Flying Reagent Dispenser (FRD, Aurora Discovery, San Diego, CA). After 1hr incubation at 37C and 5% CO2, the fluorescence signal was quantified using a ViewLux plate reader (PerkinElmer, Shelton, CT).
% is scaled to controls: 0 for no effect and ±100 for the full control effect; potency is read from the fitted curve at half-maximal effect.

Structure (SMILES)	activity change, negative = cytotoxicity	Potency
COc1ccc(CCC(=O)c2c(O)cc(O[C@@H]3O[C@H](CO)[C@@H](O)[C@H](O)[C@H]3O[C@@H]3O[C@@H](C)[C@H](O)[C@@H](O)[C@H]3O)cc2O)cc1O	1.58% (inactive)	–
C=CCOC(=O)/C=C\C(=O)OCC=C	0.213% (inactive)	–
CC(=O)Nc1ccccc1C	10.5% (inactive)	–
COC(=O)[C@@H]1CC2=CC(=O)CC[C@]2(C)[C@@]23O[C@@H]2C[C@@]2(C)[C@@H](CC[C@@]24CCC(=O)O4)[C@H]13	9.14% [at 42.5 µM] (inactive)	–
CCC1(C)CC(=O)NC1=O (stereo not given)	9.05% [at 42.5 µM] (inactive)	–
CC(COc1ccc(C(C)(C)C)cc1)OS(=O)OCCCl (stereo not given)	–	12.3 µM (active)
C=CCNc1nc(NCC=C)nc(N2CCN(C(c3ccc(F)cc3)c3ccc(F)cc3)CC2)n1	-21.1% [at 42.5 µM] (inactive)	–
CC(C)(C)C(=O)O	-2.95% (inactive)	–
Cn1c(=O)c2c(ncn2CC(=O)O)n(C)c1=O	0.43% [at 42.5 µM] (inactive)	–
CCn1nc(C)c2c1C(=O)NCC(c1ccc(O)cc1)=N2	-12% (inactive)	–
CCCC(=O)O[C@]1(C(=O)COC(=O)CC)CC[C@H]2[C@@H]3CCC4=CC(=O)CC[C@]4(C)[C@H]3[C@@H](O)C[C@@]21C	12.4% [at 19 µM] (inactive)	–
COc1cc2c(cc1OC)-c1cc(=Nc3c(C)cc(C)cc3C)n(C)c(=O)n1CC2	-9.57% [at 42.5 µM] (inactive)	–
Cc1oc(C)c(C(=O)Nc2ccccc2)c1C	-12.6% (inactive)	–
CCn1cc(C(=O)O)c(=O)c2cc(F)c(N3CCNCC3)nc21	6.8% [at 42.5 µM] (inactive)	–
CC(C)(CCl)c1ccccc1	0.827% (inactive)	–
CCc1nn(CCCN2CCN(c3cccc(Cl)c3)CC2)c(=O)n1CCOc1ccccc1	–	23.7 µM (active)
CC1(C)C2=CCCC(C)(C)[C@]23CC[C@H]1C3	12.3% (inactive)	–
CC[C@H](NC(=O)c1cc(F)ccc1NS(=O)(=O)c1cccc2cccnc12)c1ccccc1	-0.88% (inactive)	–
CNCCCC1c2ccccc2C=Cc2ccccc21	–	29.8 µM (active)
Cc1oncc1C(=O)Nc1ccc(C(F)(F)F)cc1	11.8% [at 42.5 µM] (inactive)	–

Structure (SMILES)	activity change, negative = cytotoxicity	Potency
CC1=CC(O)CC(C)(C)C1 (stereo not given)	0.834% (inactive)	–
CCCCC(CC)CNCC(CC)CCCC (stereo not given)	-0.25% (inactive)	–
CCOC(=O)c1ccccc1OC	8.97% (inactive)	–
CC(=N\O)/C(C)=N/O	-0.918% (inactive)	–
CC(=O)OCC(=O)[C@H]1CC[C@H]2[C@@H]3CCC4=CC(=O)CC[C@]4(C)[C@H]3CC[C@]12C	3.59% [at 42.5 µM] (inactive)	–
O=C(NCCCN1CCOCC1)c1ccc(Cl)cc1	10.9% [at 42.5 µM] (inactive)	–
CCCOCCOCCO	3.97% (inactive)	–
CC(C)OCC1CO1 (stereo not given)	7.57% (inactive)	–
CC(C)(O)c1ccccc1CC[C@@H](SCC1(CC(=O)O)CC1)c1cccc(/C=C/c2ccc3ccc(Cl)cc3n2)c1	8.67% [at 42.5 µM] (inactive)	–
Brc1cc(-c2ccc(Br)c(Br)c2Br)cc(Br)c1Br	0.298% [at 42.5 µM] (inactive)	–
CNC(=S)NC	-9.43% (inactive)	–
Cc1occc1C(=O)Nc1ccc(C(=O)N2CCC(F)(F)/C(=C\C(=O)N3CCC(N4CCCCC4)CC3)c3ccccc32)cc1	–	17 µM (active)
Fc1ccccc1[C@@H](F)COC1CCC(Nc2ncnc3[nH]ncc23)CC1 (stereo not given in full)	–	27.3 µM (active)
CC(C)CCCCCOC(=O)CCCCC(=O)OCCCCCC(C)C	12.2% (inactive)	–
CCOC(=N)CC(=O)OCC	-8.84% (inactive)	–
CO[Si](C)(OC)OC	12.9% (inactive)	–
O=C(CS)OCCOC(=O)CS	21.9% (inactive)	–
COc1ccc(C(=O)c2cccc(O)c2)c(OC)c1	-9.07% (inactive)	–
O=C(CCCCCCC(=O)Nc1ccccc1)NO	–	8.41 µM (active)
C[C@]12CCC(=O)C=C1C=C[C@@H]1[C@@H]2CC[C@@]2(C)[C@H]1CC[C@@]21CCC(=O)O1	-3.22% [at 42.5 µM] (inactive)	–
